Publication PMC7862700, “An all-to-all approach to the identification of sequence-specific readers for epigenetic DNA modifications on cytosine”

Experiments:
Assay in all cases: DAPPL (digital affinity profiling via proximity ligation, sequencing); 10 mM Tris-HCl pH 7.5, 50 mM NaCl, 1 mM DTT, 4% glycerol, room temperature, 30 min; GST-TFs on glutathione beads, 16-mer random dsDNA library, 0.1% formaldehyde crosslink after washing; high values mean tight binding
FLI1 = molecular target: T1, FLI1 (Homo sapiens, UniProt Q01543 1-452); conditions: protein: recombinant; tags: N-terminal GST; dsDNA, one strand shown
T1 sequence: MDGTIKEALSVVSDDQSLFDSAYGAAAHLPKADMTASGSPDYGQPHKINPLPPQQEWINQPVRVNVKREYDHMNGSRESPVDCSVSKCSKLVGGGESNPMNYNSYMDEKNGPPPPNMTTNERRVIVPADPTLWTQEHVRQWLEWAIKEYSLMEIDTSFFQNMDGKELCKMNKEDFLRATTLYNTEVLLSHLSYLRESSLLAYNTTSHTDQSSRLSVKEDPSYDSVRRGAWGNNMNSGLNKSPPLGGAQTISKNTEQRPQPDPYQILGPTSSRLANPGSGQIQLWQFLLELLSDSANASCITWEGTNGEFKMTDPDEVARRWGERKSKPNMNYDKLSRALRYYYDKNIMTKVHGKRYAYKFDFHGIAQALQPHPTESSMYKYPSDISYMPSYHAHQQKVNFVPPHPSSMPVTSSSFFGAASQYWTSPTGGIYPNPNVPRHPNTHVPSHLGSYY
Outline: (§1)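 Human transcription factors fused to GST were expressed in yeast, captured on glutathione beads, given DNA barcodes and pooled with a GST-only negative control. Pools were incubated with 200 nmole of a 16-mer random double-stranded DNA library in Tris/NaCl/DTT/glycerol buffer at room temperature for 30 min. They were then washed, crosslinked with 0.1% formaldehyde, proximity-ligated (BsaI/T4 ligase, 1 h, 37 °C), PCR-amplified and sequenced on an Illumina NextSeq500. Binding signal is each 6-mer's read frequency for a factor divided by its frequency for the GST control.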

ELK1 = molecular target: T2, ELK1 (Homo sapiens, UniProt P19419 1-428); conditions: protein: recombinant; tags: N-terminal GST; dsDNA, one strand shown
T2 sequence: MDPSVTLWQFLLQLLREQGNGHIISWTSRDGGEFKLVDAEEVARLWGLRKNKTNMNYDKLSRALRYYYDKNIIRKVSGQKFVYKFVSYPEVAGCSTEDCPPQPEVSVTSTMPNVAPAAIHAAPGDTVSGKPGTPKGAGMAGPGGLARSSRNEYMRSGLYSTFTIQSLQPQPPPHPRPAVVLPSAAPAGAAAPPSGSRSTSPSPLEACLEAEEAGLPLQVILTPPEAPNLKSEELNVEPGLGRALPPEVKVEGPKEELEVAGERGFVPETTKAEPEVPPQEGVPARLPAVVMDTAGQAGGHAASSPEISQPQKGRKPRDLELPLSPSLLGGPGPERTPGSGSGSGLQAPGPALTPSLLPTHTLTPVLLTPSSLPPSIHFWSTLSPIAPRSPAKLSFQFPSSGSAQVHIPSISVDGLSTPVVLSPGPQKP
Outline: as §1

GABPA = molecular target: T3, GABPA (Homo sapiens, UniProt Q06546 1-454); conditions: protein: recombinant; tags: N-terminal GST; dsDNA, one strand shown
T3 sequence: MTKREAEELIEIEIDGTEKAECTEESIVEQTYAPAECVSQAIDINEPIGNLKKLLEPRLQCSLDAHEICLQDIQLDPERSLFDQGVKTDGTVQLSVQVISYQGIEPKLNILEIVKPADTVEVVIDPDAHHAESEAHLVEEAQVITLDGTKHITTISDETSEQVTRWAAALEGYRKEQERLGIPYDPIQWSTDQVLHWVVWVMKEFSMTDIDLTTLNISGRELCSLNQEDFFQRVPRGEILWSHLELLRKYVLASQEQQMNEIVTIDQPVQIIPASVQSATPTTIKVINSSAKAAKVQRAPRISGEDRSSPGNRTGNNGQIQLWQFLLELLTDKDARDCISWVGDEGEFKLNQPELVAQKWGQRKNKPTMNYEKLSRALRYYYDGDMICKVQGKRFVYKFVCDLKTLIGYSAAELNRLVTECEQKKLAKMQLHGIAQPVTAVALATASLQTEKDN
Outline: as §1

ERG = molecular target: T4, ERG (Homo sapiens, UniProt P11308 1-479); conditions: protein: recombinant; tags: N-terminal GST; dsDNA, one strand shown
T4 sequence: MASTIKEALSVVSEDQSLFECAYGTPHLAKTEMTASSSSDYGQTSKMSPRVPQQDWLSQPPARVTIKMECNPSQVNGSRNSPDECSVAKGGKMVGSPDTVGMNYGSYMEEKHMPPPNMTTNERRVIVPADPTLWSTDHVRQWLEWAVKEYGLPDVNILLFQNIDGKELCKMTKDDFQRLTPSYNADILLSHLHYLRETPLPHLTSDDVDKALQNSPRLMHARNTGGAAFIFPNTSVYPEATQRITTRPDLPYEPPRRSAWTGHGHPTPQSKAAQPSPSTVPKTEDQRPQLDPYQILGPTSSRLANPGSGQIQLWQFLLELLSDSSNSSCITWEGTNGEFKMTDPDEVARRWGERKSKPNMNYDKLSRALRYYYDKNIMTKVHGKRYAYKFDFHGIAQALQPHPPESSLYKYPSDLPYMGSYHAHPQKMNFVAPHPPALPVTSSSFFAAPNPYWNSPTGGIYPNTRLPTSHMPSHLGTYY
Outline: as §1

ELF1 = ELF1 (Homo sapiens, UniProt P32519 1-619); conditions: protein: recombinant; tags: N-terminal GST; dsDNA, one strand shown
Outline: as §1

EHF = molecular target: T5, EHF (Homo sapiens, UniProt Q9NZC4 1-300); conditions: protein: recombinant; tags: N-terminal GST; dsDNA, one strand shown
T5 sequence: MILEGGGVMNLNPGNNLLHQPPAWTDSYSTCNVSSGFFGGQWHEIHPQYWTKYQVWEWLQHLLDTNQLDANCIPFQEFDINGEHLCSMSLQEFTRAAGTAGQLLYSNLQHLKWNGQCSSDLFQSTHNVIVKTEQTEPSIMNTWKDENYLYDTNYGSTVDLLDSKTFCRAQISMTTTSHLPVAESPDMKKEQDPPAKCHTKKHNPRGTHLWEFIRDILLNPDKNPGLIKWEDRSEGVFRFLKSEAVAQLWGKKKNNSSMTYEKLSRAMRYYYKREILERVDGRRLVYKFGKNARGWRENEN
Outline: as §1

SPI1 = SPI1 (Homo sapiens, UniProt P17947 1-270); conditions: protein: recombinant; tags: N-terminal GST; dsDNA, one strand shown
Outline: as §1

SPIB = SPIB (Homo sapiens, UniProt Q01892 1-262); conditions: protein: recombinant; tags: N-terminal GST; dsDNA, one strand shown
Outline: as §1

ELK3 = molecular target: T6, ELK3 (Homo sapiens, UniProt P41970 1-407); conditions: protein: recombinant; tags: N-terminal GST; dsDNA, one strand shown
T6 sequence: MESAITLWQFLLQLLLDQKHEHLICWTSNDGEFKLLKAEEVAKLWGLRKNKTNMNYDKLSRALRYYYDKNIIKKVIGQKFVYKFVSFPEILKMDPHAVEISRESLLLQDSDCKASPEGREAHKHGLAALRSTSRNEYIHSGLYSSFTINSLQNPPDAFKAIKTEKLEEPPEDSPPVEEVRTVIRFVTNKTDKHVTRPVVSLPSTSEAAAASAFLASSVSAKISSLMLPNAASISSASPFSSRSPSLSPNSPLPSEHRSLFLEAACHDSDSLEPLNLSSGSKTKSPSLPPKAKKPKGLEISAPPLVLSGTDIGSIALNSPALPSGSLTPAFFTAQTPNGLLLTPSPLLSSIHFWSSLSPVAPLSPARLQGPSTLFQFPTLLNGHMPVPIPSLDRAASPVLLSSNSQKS
Outline: as §1

FEV = molecular target: T7, FEV (Homo sapiens, UniProt Q99581 1-238); conditions: protein: recombinant; tags: N-terminal GST; dsDNA, one strand shown
T7 sequence: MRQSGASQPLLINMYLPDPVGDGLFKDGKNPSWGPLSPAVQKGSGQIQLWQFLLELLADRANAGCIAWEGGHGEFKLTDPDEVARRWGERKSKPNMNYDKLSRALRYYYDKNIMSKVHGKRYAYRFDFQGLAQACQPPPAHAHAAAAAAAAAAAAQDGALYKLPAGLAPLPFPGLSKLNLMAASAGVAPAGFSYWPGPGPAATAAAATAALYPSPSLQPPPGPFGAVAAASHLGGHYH
Outline: as §1

ETV5 = ETV5 (Homo sapiens, UniProt P41161 1-510); conditions: protein: recombinant; tags: N-terminal GST; dsDNA, one strand shown
Outline: as §1

HSF1 = HSF1 (Homo sapiens, UniProt Q00613 1-529); conditions: protein: recombinant; tags: N-terminal GST; chain copies: 3; dsDNA, one strand shown
Outline: as §1

SPIC = molecular target: T8, SPIC (Homo sapiens, UniProt Q8N5J4 1-248); conditions: protein: recombinant; tags: N-terminal GST; dsDNA, one strand shown
T8 sequence: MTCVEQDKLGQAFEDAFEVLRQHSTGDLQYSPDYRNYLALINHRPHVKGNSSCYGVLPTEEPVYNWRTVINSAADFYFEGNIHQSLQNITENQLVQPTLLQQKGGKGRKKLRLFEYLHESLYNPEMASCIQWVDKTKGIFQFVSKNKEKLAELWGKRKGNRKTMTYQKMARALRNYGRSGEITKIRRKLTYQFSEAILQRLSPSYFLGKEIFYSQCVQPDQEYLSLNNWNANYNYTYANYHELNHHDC
Outline: as §1

ELF4 = ELF4 (Homo sapiens, UniProt Q99607 1-663); conditions: protein: recombinant; tags: N-terminal GST; dsDNA, one strand shown
Outline: as §1

ELK4 = molecular target: T9, ELK4 (Homo sapiens, UniProt P28324-2 1-405); conditions: protein: recombinant; tags: N-terminal GST; dsDNA, one strand shown
T9 sequence: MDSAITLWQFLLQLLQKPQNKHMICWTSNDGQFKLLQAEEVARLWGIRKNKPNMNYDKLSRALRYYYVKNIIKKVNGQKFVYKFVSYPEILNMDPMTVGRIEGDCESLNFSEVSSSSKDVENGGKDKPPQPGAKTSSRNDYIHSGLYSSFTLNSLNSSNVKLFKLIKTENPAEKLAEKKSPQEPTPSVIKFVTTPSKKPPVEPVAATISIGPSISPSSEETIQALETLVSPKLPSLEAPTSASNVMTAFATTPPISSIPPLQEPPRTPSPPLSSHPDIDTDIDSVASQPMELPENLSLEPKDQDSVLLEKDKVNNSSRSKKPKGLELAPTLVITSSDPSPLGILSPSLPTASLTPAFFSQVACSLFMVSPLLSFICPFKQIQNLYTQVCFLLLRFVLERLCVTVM
Outline: as §1

ETV2 = molecular target: T10, ETV2 (Homo sapiens, UniProt O00321 1-342); conditions: protein: recombinant; tags: N-terminal GST; dsDNA, one strand shown
T10 sequence: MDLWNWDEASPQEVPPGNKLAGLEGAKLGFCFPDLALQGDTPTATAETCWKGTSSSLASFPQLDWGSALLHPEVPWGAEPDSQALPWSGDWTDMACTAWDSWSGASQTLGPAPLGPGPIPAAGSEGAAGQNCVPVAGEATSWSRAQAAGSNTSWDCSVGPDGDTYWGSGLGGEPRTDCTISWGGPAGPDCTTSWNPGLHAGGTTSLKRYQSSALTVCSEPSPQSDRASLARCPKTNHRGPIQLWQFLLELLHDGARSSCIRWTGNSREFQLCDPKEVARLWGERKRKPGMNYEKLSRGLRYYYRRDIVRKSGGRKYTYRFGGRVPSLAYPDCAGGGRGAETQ
Outline: as §1

ELF3 = molecular target: T11, ELF3 (Homo sapiens, UniProt P78545 1-371); conditions: protein: recombinant; tags: N-terminal GST; dsDNA, one strand shown
T11 sequence: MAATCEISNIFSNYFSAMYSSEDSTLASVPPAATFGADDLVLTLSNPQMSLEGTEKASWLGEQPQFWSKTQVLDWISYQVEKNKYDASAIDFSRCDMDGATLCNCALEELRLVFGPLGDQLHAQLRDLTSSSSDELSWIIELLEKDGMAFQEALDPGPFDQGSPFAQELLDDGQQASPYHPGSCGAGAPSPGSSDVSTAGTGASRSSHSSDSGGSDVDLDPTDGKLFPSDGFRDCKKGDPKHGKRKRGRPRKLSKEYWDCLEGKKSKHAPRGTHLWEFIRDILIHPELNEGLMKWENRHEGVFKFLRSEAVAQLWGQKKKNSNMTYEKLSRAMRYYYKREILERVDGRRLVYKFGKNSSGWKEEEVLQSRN
Outline: as §1

CRX = CRX (Homo sapiens, UniProt O43186 1-299); conditions: protein: recombinant; tags: N-terminal GST; dsDNA, one strand shown
Outline: as §1

ETV1 = ETV1 (Homo sapiens, UniProt P50549 1-477); conditions: protein: recombinant; tags: N-terminal GST; dsDNA, one strand shown
Outline: as §1

Chain of ELF4 (Q99607 whole entry): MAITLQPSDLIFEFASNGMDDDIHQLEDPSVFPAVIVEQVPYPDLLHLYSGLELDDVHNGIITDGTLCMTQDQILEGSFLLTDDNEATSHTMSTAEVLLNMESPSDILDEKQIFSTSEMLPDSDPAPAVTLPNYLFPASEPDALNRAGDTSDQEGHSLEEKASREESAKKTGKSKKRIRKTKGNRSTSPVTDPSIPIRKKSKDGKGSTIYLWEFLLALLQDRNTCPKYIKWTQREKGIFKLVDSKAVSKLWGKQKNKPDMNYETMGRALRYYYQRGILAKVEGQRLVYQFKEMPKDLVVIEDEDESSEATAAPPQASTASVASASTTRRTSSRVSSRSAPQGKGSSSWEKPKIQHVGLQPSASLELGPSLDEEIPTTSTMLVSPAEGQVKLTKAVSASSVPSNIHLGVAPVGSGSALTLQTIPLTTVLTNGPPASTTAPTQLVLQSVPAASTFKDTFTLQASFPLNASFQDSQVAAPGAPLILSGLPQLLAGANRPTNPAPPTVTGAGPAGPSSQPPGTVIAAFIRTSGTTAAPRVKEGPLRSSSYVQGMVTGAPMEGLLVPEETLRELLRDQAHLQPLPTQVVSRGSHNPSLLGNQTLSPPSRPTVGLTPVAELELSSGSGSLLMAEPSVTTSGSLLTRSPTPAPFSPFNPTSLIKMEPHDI
Chain of ELF1 (P32519 whole entry): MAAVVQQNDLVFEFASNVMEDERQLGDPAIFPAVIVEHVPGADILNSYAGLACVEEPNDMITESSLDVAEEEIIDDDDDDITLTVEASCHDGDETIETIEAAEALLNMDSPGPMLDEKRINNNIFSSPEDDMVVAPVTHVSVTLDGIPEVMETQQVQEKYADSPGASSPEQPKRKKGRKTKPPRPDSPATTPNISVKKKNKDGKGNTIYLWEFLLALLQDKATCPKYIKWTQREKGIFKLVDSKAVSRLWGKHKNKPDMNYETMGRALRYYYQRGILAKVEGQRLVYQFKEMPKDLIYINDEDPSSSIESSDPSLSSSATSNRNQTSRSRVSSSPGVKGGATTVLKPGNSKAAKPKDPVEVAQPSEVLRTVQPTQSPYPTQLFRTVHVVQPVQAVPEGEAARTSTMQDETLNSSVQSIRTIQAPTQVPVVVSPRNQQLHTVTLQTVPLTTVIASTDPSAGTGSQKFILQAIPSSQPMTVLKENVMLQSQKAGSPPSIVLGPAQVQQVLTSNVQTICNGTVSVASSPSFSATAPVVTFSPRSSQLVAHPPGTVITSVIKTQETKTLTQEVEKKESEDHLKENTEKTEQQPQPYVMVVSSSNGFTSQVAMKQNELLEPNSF
Chain of CRX (O43186 whole entry): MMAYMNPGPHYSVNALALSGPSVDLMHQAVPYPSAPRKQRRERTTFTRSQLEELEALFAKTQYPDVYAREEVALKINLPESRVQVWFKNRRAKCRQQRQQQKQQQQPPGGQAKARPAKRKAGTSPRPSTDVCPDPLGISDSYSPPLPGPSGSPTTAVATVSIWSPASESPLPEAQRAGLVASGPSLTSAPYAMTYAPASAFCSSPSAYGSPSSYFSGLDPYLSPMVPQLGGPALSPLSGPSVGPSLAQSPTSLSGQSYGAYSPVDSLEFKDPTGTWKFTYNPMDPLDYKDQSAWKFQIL
Chain of ETV1 (P50549 whole entry): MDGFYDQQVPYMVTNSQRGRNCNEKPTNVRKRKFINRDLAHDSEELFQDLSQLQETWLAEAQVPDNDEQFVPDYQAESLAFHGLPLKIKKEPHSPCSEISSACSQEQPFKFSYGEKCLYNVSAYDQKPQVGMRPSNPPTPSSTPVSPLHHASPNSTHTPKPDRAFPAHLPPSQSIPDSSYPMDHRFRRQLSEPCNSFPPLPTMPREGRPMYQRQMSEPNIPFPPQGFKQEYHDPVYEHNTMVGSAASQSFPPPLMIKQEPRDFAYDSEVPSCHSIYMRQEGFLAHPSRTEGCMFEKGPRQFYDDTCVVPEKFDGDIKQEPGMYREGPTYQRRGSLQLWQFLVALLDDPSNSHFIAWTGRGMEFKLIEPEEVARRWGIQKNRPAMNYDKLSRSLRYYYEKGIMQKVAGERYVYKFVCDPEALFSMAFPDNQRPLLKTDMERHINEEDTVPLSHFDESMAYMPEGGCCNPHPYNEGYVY
Chain of HSF1 (Q00613 whole entry): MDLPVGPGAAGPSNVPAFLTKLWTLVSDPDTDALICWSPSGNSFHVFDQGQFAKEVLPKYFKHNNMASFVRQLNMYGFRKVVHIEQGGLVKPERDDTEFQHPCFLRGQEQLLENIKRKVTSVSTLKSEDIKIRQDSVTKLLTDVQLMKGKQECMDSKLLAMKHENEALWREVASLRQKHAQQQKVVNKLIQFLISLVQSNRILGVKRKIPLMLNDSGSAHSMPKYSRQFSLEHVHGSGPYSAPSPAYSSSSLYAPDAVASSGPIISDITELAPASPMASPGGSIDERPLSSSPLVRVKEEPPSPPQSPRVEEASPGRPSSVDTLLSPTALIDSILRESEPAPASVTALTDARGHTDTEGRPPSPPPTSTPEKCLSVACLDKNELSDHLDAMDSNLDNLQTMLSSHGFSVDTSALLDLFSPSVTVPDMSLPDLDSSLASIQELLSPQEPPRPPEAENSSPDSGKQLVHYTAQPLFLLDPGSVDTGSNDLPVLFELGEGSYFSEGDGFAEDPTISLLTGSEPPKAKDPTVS
Chain of ETV5 (P41161 whole entry): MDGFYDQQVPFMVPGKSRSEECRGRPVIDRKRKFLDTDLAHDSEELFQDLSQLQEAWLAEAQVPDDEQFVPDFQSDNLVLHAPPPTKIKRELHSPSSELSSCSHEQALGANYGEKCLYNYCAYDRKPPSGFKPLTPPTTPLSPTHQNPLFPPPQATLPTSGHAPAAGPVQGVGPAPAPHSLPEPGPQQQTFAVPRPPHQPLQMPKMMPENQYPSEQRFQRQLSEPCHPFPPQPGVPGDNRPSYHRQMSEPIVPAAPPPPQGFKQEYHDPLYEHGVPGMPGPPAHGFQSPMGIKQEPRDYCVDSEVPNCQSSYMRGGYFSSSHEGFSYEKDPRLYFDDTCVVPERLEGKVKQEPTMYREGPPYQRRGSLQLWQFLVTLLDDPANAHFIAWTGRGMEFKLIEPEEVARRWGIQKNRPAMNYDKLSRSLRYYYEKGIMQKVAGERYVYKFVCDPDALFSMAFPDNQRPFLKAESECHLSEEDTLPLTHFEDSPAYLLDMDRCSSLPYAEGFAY
Chain of SPIB (Q01892 whole entry): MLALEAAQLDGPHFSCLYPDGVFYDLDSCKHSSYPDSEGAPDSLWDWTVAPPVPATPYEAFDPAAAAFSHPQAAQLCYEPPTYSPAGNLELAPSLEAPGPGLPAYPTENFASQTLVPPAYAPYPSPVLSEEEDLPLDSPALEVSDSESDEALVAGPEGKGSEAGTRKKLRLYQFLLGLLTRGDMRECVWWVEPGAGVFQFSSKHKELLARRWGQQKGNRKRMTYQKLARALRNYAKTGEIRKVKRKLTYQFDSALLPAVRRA

CCCGTA
binding signal (FLI1): 1.14 fold enrichment (6-mer frequency, TF over GST control) | binding signal (ELK1): 1.11 fold enrichment (6-mer frequency, TF over GST control) | binding signal (GABPA): 1.2 fold enrichment (6-mer frequency, TF over GST control) | binding signal (ERG): 1.2 fold enrichment (6-mer frequency, TF over GST control) | binding signal (ELF1): 1.25 fold enrichment (6-mer frequency, TF over GST control) | binding signal (EHF): 1.24 fold enrichment (6-mer frequency, TF over GST control) | binding signal (SPI1): 1.19 fold enrichment (6-mer frequency, TF over GST control) | binding signal (SPIB): 1.14 fold enrichment (6-mer frequency, TF over GST control) | binding signal (ELK3): 1.32 fold enrichment (6-mer frequency, TF over GST control) | binding signal (FEV): 1.16 fold enrichment (6-mer frequency, TF over GST control) | binding signal (ETV5): 1.25 fold enrichment (6-mer frequency, TF over GST control) | binding signal (HSF1): 1.22 fold enrichment (6-mer frequency, TF over GST control) | binding signal (SPIC): 1.31 fold enrichment (6-mer frequency, TF over GST control) | binding signal (ELF4): 1.16 fold enrichment (6-mer frequency, TF over GST control) | binding signal (ELK4): 1.21 fold enrichment (6-mer frequency, TF over GST control) | binding signal (ETV2): 1.3 fold enrichment (6-mer frequency, TF over GST control) | binding signal (ELF3): 1.14 fold enrichment (6-mer frequency, TF over GST control) | binding signal (CRX): 1.17 fold enrichment (6-mer frequency, TF over GST control) | binding signal (ETV1): 1.16 fold enrichment (6-mer frequency, TF over GST control)
